In the library only some 5.4% were active in any assay of this set; here they are far more common.
ALR inh: inhibitors of human ALR sulfhydryl oxidase, primary screen, biochemical, H2O2 detection, HRP-luminol luminescence, single point | FAD-linked sulfhydryl oxidase ALR (Homo sapiens), P55789 | purified ALR, DTT oxidation | inhibition, % (no concentration beside the values) | 290,000 tested, 3.8% active;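 active = mean replicate inhibition above about 79%, with every replicate also reaching it, limit read from the data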
Target sequence (P55789 whole entry, looked up): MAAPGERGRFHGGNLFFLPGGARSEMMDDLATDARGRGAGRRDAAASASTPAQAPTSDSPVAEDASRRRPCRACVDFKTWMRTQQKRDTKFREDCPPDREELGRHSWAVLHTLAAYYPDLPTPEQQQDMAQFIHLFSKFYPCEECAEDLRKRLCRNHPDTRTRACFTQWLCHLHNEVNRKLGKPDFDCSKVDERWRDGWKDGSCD
aDG glyco up: activators of alpha-DG glycosylation, primary screen, uHTS, Pro5-aDG cells, AlphaScreen | alpha-DG glycosylation AlphaScreen (IIH6); 0% Pro5, 100% B10-LARGE cell signal | activation, % at 10 µM | 360,000 tested, 0.22% active | AID 624168, 2012;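 active = activation of at least 8% versus controls, or a plate z-score of at least 8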;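 also: Pro5 are CHO cells carrying HIG-tagged alpha-DG that lacks glycosylation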
rCAG RNA binder: binders of r(CAG) RNA repeats, primary screen, biochemical, fluorescence; r(CAG) RNA repeat, TO-PRO-1 dye displacement fluorescence; inhibition, % at 3 µM; AID 651821, 2012; 370,000 tested, 1.3% active;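 active = inhibition above the plate cutoff, the mean of all test compounds on that plate plus 3 SD, cut at about 35% in these data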;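 also: higher means more dye released from RNA so lower well fluorescence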
APOBEC3G inh: APOBEC3G DNA deaminase inhibitors, primary screen, biochemical, fluorescence, single-stranded DNA substrate, uHTS | DNA dC->dU-editing enzyme APOBEC-3G (Homo sapiens), Q9HC16 | recombinant A3G, ssDNA deamination FAM/TAMRA fluorescence | inhibition, % at 20 µM | 330,000 tested, 0.28% active;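 active = inhibition of at least 40% at 20 µM, with no more than 30% in the related APOBEC3A deaminase screen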
A3A deaminase: APOBEC3A ssDNA deaminase inhibitors, primary screen, selectivity assay for APOBEC3G inhibitor project, biochemical, FAM/TAMRA oligo cleavage fluorescence. DNA dC->dU-editing enzyme APOBEC-3A (Homo sapiens), P31941. 330,000 tested, 0.41% active. inhibition, % at 20 µM. recombinant A3A, FAM/TAMRA ssDNA deamination fluorescence;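 active = at least 40% inhibition at 20 µM here, with at most 30% in a related deaminase screen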
Target sequence (P31941 whole entry, looked up): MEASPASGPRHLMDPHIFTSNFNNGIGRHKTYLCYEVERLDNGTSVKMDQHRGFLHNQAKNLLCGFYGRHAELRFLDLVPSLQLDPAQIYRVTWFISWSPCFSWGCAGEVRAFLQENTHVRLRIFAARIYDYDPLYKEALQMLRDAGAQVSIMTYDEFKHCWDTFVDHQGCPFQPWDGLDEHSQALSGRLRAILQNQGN
PHOSPHO1 inh: PubChem AID 1565; recombinant PHOSPHO1, absorbance phosphatase assay; inhibition, % at 13.3 µM; 290,000 tested, 1.1% active; Phosphoethanolamine/phosphocholine phosphatase (Homo sapiens), Q8TCT1; in the data active = inhibition above about 60%
Numbers stand for hits; – = inactive; · = not tested or not shown.

SMILES	ALR inh	aDG glyco up	rCAG RNA binder	APOBEC3G inh	A3A deaminase	PHOSPHO1 inh
Cc1c(NC(=O)OCCNC(=O)Nc2ccccc2)sc(=S)n1C	98	–	–	–	–	–
CCN=C1S/C(=C/c2ccc(-c3ccc(Cl)cc3C(=O)O)o2)C(=O)N1CC	–	–	55	–	–	–
COCC(=O)Nc1nc(-c2ccc(-c3ccccc3)cc2)cs1	–	–	–	–	–	–
Cc1nn(Cc2ccc(Cl)cc2)c(C)c1NC(=O)CSc1nc2c(c(C(F)(F)F)n1)CCc1ccccc1-2	98	–	–	–	–	–
COc1ccc(/C=C(/C#N)C(=O)Nc2cccc([N+](=O)[O-])c2)cc1C(=O)O	97.2	–	–	–	–	–
COc1ccccc1/C=C/C(=O)Nc1cccc(C(C)=O)c1	–	–	–	–	–	69
COc1ccc(N2CCN(C(CNC(=O)C(=O)NCCCn3ccnc3)c3cccnc3)CC2)cc1 (configuration not stated)	90.4	–	–	–	–	–
COc1ccc(-n2c(N)cc(=O)nc2SCC(=O)N2CCN(c3ccccc3)CC2)cc1	99	–	–	–	–	–
Cc1ccccc1NNC(N)=S	–	–	–	–	–	–
COc1ccc(S[C@]2(C(=O)N3CCOCC3)CC(=O)N(C(=O)CCc3ccccc3)[C@@H]2c2ccc(OC)cc2)cc1	·	·	–	·	·	·
O=C1CC(SCc2nc3ccccc3[nH]2)C(=O)N1c1cccc(Cl)c1 (configuration not stated)	98	–	–	–	–	–
CCCCCCNC(=O)C1CSCCS(=O)(=O)N1Cc1ccc(OC)cc1 (configuration not stated)	·	·	–	·	·	·
Oc1ccc2[nH]cc(CCc3ccccc3)c2c1-c1ccccc1	·	·	–	·	·	·
CCC(c1nnc(SCC(=O)NCCc2ccc(Cl)cc2Cl)o1)N(C)C (configuration not stated)	–	–	–	–	–	67
COc1ccc(N2C(=O)CSC2c2ccncc2)cc1 (configuration not stated)	99	–	–	–	–	–
Cc1cc(=O)n(Cc2ccccc2)c(O)c1C#N	–	–	–	–	–	–
O=C1NC2(CCCC2)C(=O)N1CCS(=O)(=O)Oc1ccccc1	–	–	–	–	–	65
Cc1ccc(NC(=O)N(CCCN2CCOCC2)Cc2cccnc2)cc1C	–	–	–	–	–	–
CC(c1ccc(Cl)cc1)N(CCN(C)C)c1ccccn1 (configuration not stated)	·	·	–	·	·	·
CCOc1ccc(N(CC(=O)Nc2cccc(Cl)c2)S(=O)(=O)c2c(C)noc2C)cc1	96.8	–	–	–	–	–
CCCC1CCc2c(sc(N)c2C(N)=O)C1 (configuration not stated)	·	–	–	–	–	95
CCc1ccc(NC(=O)N(CCN2CCOCC2)Cc2ccc3c(c2)CCCN3CC)cc1	99	–	–	–	–	–
CC(=O)NC(=S)Nc1ccc(NC(=O)COc2ccc(Cl)cc2Cl)cc1	–	–	–	–	–	–
COC(=O)c1[nH]c2ccc(C)cc2c1NC(=O)CN1CCN(c2ccccc2)CC1	–	–	–	–	–	–
CN1C(=O)c2cc(NC(=O)c3ccc(F)cc3)ccc2OC[C@H]2O[C@H](CC(=O)NC3CCC3)CC[C@H]21	·	·	–	·	·	·
SMILES	ALR inh	aDG glyco up	rCAG RNA binder	APOBEC3G inh	A3A deaminase	PHOSPHO1 inh
CCOC(=O)C1=C(O)/C(=C\c2ccc(OC)c(OC)c2)N=C1C	·	–	–	–	–	–
O=c1[nH]nc(CNc2ccc(O)cc2)c2ccccc12	100	–	–	–	–	–
Nc1[nH]c2cc(C(F)(F)F)ccc2c1C(=O)NC1CCCCC1	·	·	–	·	·	·
COc1cc(NC(=O)Nc2cccc(C(C)=O)c2)cc(OC)c1OC	98	–	–	–	–	–
Cc1cc(C(=O)OCC(=O)Nc2sc3c(c2C#N)CCC(C)C3)c2ccccc2n1 (configuration not stated)	·	–	–	–	–	–
COc1ccc(C2SCC(=O)N2c2ccccc2)cc1 (configuration not stated)	·	–	–	–	–	–
COc1ccc(S[C@]2(C(=O)N(C)C)CC(=O)N(c3ccccc3)[C@@H]2c2ccc(OC)cc2)cc1	·	·	–	·	·	·
Cc1ccc2c(CC(=O)Nc3sccc3C(N)=O)coc2c1	85	–	–	–	–	–
O=C(C1CCCN1S(=O)(=O)c1cccs1)N1CCc2ccccc2C1 (configuration not stated)	·	·	–	·	·	·
O=C(CCN1c2ccccc2Sc2ccccc21)OCC(=O)N1CCN(C(=O)c2ccco2)CC1	91	–	–	–	–	–
Cc1ccccc1N(C)S(=O)(=O)c1nnc(NC(=O)c2ccccc2F)s1	–	–	–	–	–	64
O=C(NNc1c2ccccc2nc2ccccc12)c1ccc(O)cc1	98.8	–	–	–	–	–
Cc1nc2ccccc2nc1N1CCCCC1	·	–	–	·	·	–
Cc1nc2ccc(NC(=S)NCc3ccccc3)cc2nc1C	–	–	–	–	–	–
CC1CCCCC1NC(=O)CCn1c(=S)[nH]c2ccccc2c1=O (configuration not stated)	·	–	–	·	·	·
CC(=O)N1CCN(c2ccc(Nc3nc(C)nc4c3oc3ccccc34)cc2)CC1	96	–	–	–	–	·
COc1ccc(CCN2CC(C(=O)N(C)CC(=O)Nc3ccc(F)c(F)c3F)CC2=O)cc1OC (configuration not stated)	·	–	–	·	·	·
COc1cc(/C=C2/C(=N)N3N=C(C)SC3=NC2=O)ccc1OS(=O)(=O)c1ccc(C)cc1	–	–	–	–	–	–
CC1=NN2C(=N)/C(=C\c3ccc(SCc4ccccc4)o3)C(=O)N=C2S1	·	–	–	–	–	94
S=c1[nH]nc(Cc2c[nH]c3ccccc23)o1	–	–	–	–	–	61
Cc1ccccc1NC(=O)COC(=O)c1ccc(S(C)(=O)=O)c([N+](=O)[O-])c1	–	–	–	–	–	60.0
CCN1CCc2c(sc(NC(=S)NC(=O)c3ccc(Cl)cc3)c2C(N)=O)C1	–	–	–	–	–	66.8
N[C@H]1CC[C@@H]2SC[C@@H](C(=O)O)N2C1=O	·	·	–	·	·	·
CCOC(=O)Nc1sc(=S)n(C)c1C	93	–	–	–	–	–
O=C(N/N=C/c1coc2ccc(Cl)cc2c1=O)c1ccncc1	–	–	–	–	–	–
SMILES	ALR inh	aDG glyco up	rCAG RNA binder	APOBEC3G inh	A3A deaminase	PHOSPHO1 inh
Cc1nc2sc(C(=O)O)c(N)c2c2c1COC(C)(C)C2	–	–	–	–	–	65.5
CN(C(=O)[C@@H](C1CC1)[C@@H](O)c1ccc(Cl)cc1)c1ccccc1	·	·	–	·	·	·
CCOc1cc(/C=C\[N+](=O)[O-])ccc1OCC(=O)Nc1ccccc1C	–	–	·	–	–	–
COc1ccc(-n2c(COc3ccc(C)cc3)nnc2SCC(N)=O)cc1	–	–	–	–	–	95
Cc1cc(=O)[nH]c(SCc2ccccc2)n1	–	–	–	–	–	–
Oc1ccccc1C=Nn1c(-c2ccccc2F)n[nH]c1=S	·	·	–	·	·	·

Compound activity: PubChem BioAssay, several laboratories
